Laboratory results: ChEMBL document CHEMBL1961873, “Compounds: GSK PKIS; Assays: Nanosyn kinase panel” (2012)

Legend:
[1] = target: Serine/threonine-protein kinase MARK2 (Homo sapiens) (UniProt Q7KZI7); conditions: at 1 µM
[2] = target: PAS domain-containing serine/threonine-protein kinase (Homo sapiens) (UniProt Q96RG2); conditions: at 0.1 µM
[3] = target: PAS domain-containing serine/threonine-protein kinase (Homo sapiens) (UniProt Q96RG2); conditions: at 1 µM
[4] = target: Phosphorylase b kinase gamma catalytic chain, skeletal muscle/heart isoform (Homo sapiens) (UniProt Q16816); conditions: at 0.1 µM
Phosphorylase b kinase gamma catalytic chain, skeletal muscle/heart isoform (Homo sapiens), sequence (Q16816 whole entry, looked up, canonical isoform): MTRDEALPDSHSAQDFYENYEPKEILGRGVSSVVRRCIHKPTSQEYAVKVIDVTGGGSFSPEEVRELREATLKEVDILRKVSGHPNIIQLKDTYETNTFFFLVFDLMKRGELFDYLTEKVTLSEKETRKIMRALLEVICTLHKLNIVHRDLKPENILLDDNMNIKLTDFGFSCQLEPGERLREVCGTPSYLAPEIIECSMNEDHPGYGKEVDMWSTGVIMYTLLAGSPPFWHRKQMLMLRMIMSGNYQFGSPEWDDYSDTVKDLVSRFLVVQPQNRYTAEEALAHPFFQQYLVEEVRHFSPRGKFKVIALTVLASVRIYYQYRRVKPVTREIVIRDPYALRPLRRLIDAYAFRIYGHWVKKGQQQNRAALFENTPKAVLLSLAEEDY

[5] = target: Phosphorylase b kinase gamma catalytic chain, skeletal muscle/heart isoform (Homo sapiens) (UniProt Q16816); conditions: at 1 µM
[6] = target: T1, Phosphorylase b kinase gamma catalytic chain, liver/testis isoform (Homo sapiens) (UniProt P15735); conditions: at 0.1 µM
T1 sequence (whole entry): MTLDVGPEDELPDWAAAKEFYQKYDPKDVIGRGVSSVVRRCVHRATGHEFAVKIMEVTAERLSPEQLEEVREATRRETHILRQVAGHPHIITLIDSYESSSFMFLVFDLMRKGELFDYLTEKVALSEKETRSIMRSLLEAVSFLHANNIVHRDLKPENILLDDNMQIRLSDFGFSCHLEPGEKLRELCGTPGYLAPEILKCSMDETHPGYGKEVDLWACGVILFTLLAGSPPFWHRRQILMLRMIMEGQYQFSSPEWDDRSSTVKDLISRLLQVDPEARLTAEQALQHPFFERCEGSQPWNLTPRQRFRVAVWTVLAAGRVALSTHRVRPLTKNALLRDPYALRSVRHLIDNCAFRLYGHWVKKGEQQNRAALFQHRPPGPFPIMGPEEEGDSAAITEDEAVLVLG

[7] = target: T1, Phosphorylase b kinase gamma catalytic chain, liver/testis isoform (Homo sapiens); conditions: at 1 µM
[8] = target: Serine/threonine-protein kinase pim-1 (Homo sapiens) (UniProt P11309); conditions: at 0.1 µM
Serine/threonine-protein kinase pim-1 (Homo sapiens), sequence (P11309 whole entry, looked up): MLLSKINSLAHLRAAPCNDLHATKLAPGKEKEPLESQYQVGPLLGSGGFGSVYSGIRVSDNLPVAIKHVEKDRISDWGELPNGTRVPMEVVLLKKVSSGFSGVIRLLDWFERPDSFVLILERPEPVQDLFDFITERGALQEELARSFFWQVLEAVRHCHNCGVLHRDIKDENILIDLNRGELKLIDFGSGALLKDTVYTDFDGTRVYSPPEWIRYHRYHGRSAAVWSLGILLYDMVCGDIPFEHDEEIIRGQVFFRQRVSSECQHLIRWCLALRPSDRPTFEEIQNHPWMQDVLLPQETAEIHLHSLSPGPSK

[9] = target: Serine/threonine-protein kinase pim-1 (Homo sapiens) (UniProt P11309); conditions: at 1 µM
[10] = target: Serine/threonine-protein kinase pim-2 (Homo sapiens) (UniProt Q9P1W9); conditions: at 0.1 µM
[11] = target: Serine/threonine-protein kinase pim-2 (Homo sapiens) (UniProt Q9P1W9); conditions: at 1 µM
[12] = target: Serine/threonine-protein kinase pim-3 (Homo sapiens) (UniProt Q86V86); conditions: at 0.1 µM
[13] = target: Serine/threonine-protein kinase pim-3 (Homo sapiens) (UniProt Q86V86); conditions: at 1 µM
[14] = target: T2, MAP kinase-activated protein kinase 5 (Homo sapiens) (UniProt Q8IW41); conditions: at 0.1 µM
T2 sequence (whole entry): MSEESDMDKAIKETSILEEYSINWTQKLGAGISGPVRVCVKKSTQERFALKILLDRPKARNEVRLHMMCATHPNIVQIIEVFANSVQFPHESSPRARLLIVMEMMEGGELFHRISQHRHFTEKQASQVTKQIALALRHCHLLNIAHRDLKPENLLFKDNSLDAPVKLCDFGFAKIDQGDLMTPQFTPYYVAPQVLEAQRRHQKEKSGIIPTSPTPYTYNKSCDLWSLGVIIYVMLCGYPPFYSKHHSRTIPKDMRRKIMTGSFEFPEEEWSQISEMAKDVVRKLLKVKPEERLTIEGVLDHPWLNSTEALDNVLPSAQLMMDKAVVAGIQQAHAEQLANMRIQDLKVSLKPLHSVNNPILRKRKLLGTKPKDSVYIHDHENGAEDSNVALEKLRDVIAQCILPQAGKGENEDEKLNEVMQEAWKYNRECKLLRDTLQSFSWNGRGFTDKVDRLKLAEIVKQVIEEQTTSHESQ

[15] = target: T2, MAP kinase-activated protein kinase 5 (Homo sapiens); conditions: at 1 µM
[16] = target: Serine/threonine-protein kinase SIK1 (Homo sapiens) (UniProt P57059); conditions: at 0.1 µM
Serine/threonine-protein kinase SIK1 (Homo sapiens), sequence (P57059 whole entry): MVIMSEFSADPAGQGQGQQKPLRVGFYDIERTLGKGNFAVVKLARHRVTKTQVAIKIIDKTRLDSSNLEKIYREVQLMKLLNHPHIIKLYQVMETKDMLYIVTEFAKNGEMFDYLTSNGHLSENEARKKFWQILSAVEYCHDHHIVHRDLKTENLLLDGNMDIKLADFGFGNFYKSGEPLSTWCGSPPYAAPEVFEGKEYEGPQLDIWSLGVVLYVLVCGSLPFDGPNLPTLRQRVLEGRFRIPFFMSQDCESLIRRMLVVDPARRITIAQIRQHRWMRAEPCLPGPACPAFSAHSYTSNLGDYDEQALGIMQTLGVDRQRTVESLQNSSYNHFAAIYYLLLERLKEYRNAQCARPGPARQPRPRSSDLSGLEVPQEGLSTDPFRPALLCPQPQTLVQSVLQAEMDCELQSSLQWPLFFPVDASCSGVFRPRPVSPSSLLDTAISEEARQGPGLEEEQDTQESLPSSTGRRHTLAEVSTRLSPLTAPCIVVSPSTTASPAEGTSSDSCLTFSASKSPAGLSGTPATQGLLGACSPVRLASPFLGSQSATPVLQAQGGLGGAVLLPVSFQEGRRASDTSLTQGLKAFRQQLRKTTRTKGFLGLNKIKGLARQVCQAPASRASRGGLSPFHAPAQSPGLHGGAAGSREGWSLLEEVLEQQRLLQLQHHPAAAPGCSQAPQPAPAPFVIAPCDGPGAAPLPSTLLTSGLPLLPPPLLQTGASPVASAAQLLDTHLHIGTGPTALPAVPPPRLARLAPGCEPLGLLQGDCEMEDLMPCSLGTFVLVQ

[17] = target: Serine/threonine-protein kinase SIK1 (Homo sapiens) (UniProt P57059); conditions: at 1 µM
[18] = target: Serine/threonine-protein kinase SIK2 (Homo sapiens) (UniProt Q9H0K1); conditions: at 0.1 µM
Serine/threonine-protein kinase SIK2 (Homo sapiens), sequence (Q9H0K1 whole entry, looked up): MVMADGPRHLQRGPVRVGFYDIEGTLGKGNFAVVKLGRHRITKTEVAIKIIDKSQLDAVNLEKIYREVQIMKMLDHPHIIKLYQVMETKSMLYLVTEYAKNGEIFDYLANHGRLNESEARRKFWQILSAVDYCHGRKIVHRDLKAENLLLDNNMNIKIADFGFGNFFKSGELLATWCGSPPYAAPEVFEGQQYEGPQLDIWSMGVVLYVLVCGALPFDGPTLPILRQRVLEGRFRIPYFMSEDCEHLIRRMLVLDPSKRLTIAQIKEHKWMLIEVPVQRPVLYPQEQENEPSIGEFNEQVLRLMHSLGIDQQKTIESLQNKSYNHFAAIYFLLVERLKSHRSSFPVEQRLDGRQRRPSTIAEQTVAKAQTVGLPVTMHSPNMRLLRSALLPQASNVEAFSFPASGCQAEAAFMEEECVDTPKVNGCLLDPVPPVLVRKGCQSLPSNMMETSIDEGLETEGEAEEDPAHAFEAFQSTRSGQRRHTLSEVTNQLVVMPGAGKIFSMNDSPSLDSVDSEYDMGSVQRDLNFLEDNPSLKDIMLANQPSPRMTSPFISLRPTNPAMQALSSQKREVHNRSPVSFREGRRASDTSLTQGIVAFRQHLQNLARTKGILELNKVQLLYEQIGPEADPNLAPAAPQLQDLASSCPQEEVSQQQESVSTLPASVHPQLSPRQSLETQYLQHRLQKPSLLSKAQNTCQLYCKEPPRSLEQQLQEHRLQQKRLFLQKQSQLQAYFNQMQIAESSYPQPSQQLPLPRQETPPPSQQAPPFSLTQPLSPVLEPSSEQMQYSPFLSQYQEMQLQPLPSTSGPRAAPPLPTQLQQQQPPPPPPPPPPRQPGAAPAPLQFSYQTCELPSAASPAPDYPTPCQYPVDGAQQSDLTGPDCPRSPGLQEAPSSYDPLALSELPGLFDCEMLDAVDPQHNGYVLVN

[19] = target: Serine/threonine-protein kinase SIK2 (Homo sapiens) (UniProt Q9H0K1); conditions: at 1 µM
[20] = target: T3, Serine/threonine-protein kinase TBK1 (Homo sapiens) (UniProt Q9UHD2); conditions: at 0.1 µM;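 note: values are the mean TBK1 inhibition, taken from the GSK PKIS screening data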
T3 sequence (whole entry): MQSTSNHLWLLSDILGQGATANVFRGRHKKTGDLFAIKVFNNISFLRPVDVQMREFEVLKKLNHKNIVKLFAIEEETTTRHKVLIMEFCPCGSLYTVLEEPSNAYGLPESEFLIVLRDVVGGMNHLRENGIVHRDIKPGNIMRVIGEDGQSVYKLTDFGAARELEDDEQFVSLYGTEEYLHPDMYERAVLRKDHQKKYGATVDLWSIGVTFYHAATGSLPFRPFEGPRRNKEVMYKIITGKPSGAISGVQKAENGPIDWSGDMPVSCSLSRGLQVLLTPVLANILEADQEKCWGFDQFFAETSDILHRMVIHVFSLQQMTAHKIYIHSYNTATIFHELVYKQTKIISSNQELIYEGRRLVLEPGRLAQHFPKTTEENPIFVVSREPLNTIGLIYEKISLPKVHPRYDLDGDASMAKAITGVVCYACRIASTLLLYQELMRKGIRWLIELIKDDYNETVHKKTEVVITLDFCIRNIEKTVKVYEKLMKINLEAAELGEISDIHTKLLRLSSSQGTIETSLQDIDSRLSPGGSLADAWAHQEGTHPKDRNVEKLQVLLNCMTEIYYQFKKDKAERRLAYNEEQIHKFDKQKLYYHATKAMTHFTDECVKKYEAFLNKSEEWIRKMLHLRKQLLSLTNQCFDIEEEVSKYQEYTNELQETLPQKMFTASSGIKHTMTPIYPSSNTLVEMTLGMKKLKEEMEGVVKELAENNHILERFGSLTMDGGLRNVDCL

Serine/threonine-protein kinase MARK2 (Homo sapiens), sequence (Q7KZI7 whole entry, the tested form may be a part): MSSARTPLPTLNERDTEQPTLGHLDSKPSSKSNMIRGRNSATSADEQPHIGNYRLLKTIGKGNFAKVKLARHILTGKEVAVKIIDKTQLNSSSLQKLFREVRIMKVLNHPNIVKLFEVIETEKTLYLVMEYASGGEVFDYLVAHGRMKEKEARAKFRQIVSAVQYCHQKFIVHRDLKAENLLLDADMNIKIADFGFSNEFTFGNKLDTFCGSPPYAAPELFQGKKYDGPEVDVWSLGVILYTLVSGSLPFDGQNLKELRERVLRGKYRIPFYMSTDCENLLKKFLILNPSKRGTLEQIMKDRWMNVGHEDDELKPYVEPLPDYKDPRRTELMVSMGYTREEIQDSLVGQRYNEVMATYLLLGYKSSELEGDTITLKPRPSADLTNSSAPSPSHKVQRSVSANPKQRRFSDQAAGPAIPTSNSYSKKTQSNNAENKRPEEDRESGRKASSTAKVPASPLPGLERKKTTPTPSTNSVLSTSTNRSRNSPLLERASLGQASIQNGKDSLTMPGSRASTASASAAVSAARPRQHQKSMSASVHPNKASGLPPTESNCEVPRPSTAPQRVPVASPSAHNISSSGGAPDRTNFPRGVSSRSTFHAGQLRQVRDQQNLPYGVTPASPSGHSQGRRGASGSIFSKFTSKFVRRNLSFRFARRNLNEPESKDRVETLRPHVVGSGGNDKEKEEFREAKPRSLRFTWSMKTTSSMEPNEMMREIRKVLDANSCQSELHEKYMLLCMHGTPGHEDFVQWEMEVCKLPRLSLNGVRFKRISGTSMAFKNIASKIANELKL
PAS domain-containing serine/threonine-protein kinase (Homo sapiens), sequence (Q96RG2 whole entry, the tested form may be a part, canonical isoform): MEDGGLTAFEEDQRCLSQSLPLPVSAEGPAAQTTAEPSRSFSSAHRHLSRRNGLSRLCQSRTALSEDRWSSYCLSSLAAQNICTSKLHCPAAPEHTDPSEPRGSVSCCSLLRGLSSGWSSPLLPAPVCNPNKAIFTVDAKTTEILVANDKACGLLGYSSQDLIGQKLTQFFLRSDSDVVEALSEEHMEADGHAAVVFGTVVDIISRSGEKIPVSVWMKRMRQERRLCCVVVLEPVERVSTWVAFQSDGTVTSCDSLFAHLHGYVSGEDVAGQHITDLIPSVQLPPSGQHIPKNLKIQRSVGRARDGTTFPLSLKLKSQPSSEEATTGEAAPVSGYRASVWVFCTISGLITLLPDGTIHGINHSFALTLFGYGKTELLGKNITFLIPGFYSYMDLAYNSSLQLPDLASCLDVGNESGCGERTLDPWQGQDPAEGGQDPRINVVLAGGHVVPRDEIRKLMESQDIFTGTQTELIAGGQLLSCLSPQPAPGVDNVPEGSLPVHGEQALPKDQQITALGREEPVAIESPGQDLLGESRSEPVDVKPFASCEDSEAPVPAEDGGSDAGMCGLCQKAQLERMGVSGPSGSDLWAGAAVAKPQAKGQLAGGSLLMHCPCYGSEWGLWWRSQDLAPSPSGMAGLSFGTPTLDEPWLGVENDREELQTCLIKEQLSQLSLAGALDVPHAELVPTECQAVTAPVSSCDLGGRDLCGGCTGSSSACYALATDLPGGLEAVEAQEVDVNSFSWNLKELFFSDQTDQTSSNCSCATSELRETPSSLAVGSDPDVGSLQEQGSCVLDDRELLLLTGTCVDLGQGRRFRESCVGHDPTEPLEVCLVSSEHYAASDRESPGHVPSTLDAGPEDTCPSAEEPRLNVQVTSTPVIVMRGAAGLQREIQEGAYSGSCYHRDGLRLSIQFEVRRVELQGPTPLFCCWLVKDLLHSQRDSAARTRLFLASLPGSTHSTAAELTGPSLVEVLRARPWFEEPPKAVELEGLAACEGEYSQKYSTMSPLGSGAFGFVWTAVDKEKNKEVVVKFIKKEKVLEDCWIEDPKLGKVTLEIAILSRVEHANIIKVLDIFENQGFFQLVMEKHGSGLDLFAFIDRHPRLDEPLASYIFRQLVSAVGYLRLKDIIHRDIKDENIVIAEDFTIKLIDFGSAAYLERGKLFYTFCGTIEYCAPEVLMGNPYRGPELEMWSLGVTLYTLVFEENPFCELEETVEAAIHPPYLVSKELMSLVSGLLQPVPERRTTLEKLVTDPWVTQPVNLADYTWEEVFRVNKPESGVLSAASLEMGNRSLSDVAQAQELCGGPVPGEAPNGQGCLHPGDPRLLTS

Row | Structure (SMILES) | inhibition [1] [%] | inhibition [2] [%] | inhibition [3] [%] | inhibition [4] [%] | inhibition [5] [%] | inhibition [6] [%] | inhibition [7] [%] | inhibition [8] [%] | inhibition [9] [%] | inhibition [10] [%] | inhibition [11] [%] | inhibition [12] [%] | inhibition [13] [%] | inhibition [14] [%] | inhibition [15] [%] | inhibition [16] [%] | inhibition [17] [%] | inhibition [18] [%] | inhibition [19] [%] | inhibition [20] [%]
1 | Fc1ccc(-c2ncn(C3CCNCC3)c2-c2ccnc(Oc3ccc(F)c(F)c3)n2)cc1 | 1.71 | -0.38 | -0.29 | 6.75 | 10.8 | 4.85 | 4.7 | -1.11 | -0.52 | -3.98 | -3.35 | -1.04 | -0.06 | 1.47 | 1.56 | 1.72 | 7.15 | 0.78 | 8.24 | 2.13
2 | CCc1nccc2c1nc(-c1nonc1N)n2CC | 1.67 | 0.71 | 0.86 | 3.65 | 1.98 | -0.2 | -2.03 | 0.32 | 1.23 | 0.4 | 1.27 | -0.38 | -2.26 | -0.45 | -1.56 | 0.62 | 4.31 | -4.39 | 6.79 | 1.12
3 | NS(=O)(=O)c1ccc(N/N=C2\C(=O)Nc3ccc(C(=O)NCCCn4ccnc4)cc32)cc1 | 9.93 | 0.17 | 2.55 | 9.94 | 25.8 | 3.91 | 10 | 2.53 | 15.6 | 0.82 | 7.42 | 3.06 | 18.9 | 1.4 | 4.54 | 7.49 | 13.9 | 9.61 | 12.7 | 3.93
4 | C/C(Nc1ccc(S(N)(=O)=O)cc1)=C1/C(=O)Nc2ccccc21 | 18.6 | -1.08 | -1.37 | 5.53 | 29.9 | -0.73 | 19.6 | 0.43 | 2.86 | 0.75 | 0.33 | 0.02 | 1.7 | -0.26 | 1.08 | -7.25 | -0.38 | -6.72 | -0.55 | 0.77
5 | O=C(Nc1n[nH]c2nc(-c3ccc(O)cc3)c(Br)cc12)C1CC1 | 5.24 | 0.21 | 0.71 | 7.64 | 10.7 | 6.68 | 7.34 | 19.7 | 65.5 | 45.5 | 75.2 | 31.9 | 73.9 | 2.42 | 3.04 | 6.92 | 17.1 | 14.2 | 19.9 | 4.12
6 | COc1cc(Nc2ncc3c(C)nc(-c4cccc(Oc5ccccc5)c4)n3n2)cc(OC)c1OC | 5.64 | 0.54 | -0.72 | -0.01 | 5.67 | 2.66 | -0.4 | 0.91 | 1.16 | 0.23 | 1.14 | 0.34 | -0.16 | -0.04 | -1.56 | 3.67 | 10.1 | 1.91 | 0.43 | 4.47
